JMJD2A Tudor: JMJD2A Tudor domain (human) inhibition. AlphaScreen JMJD2A-Tudor / H3K4me3 peptide binding. O75164. Potency, µM (doses to about 114 µM), hits mostly inhibitors. hit rate 4.4% among 390,000; note: nearly all actives have a fitted effect of over 50% in size
HP1b chromo inh: inhibitors of HP1-beta chromodomain binding to methylated histone tails. P83916. AlphaScreen HP1-beta / biotin-H3K9me3 peptide binding. Potency, µM (titrated, usually from 114 µM), most hits filed as inhibitors. hit rate 0.56% among 390,000; note: nearly all actives have a fitted effect of over 70% in size
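AlphaScreen: HP1-beta (50 nM) preformed 30 min with biotin-H3(1-18)K9me3 peptide (50 nM) in PBS pH 7.4, 0.01% Tween-20. Compound added for 30 min at RT, then streptavidin donor/nickel chelate acceptor beads (10 ug/mL) for 30 min.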
CtBP-E1A blk: blocks the CtBP interaction with E1A. AlphaScreen GST-E1A/His-CtBP binding, 1536-well; hits give low values. hit rate 0.49% among 340,000. activity change, % (test concentration not listed); in the data active = activity change below about -65%; inconclusive = mostly about -30% to -63%
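AlphaScreen with 125 nM GST-E1A and 125 nM His-CtBP (5X stocks) in Tris pH 8.0, 300 mM NaCl, BSA, Tween 20, TCEP. Compounds preincubated 2 h at 37 deg C, then glutathione donor/nickel acceptor beads added for 1 h at 37 deg C in dark.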
Six1-Eya2 blk: Six1/Eya2 interaction inhibition. activity change, % (concentration not given with the values). AlphaScreen GST-Six1/His-Eya2 binding, biochemical; hits give low values. hit rate 0.56% among 360,000. Q15475+O00167; in the data active = activity change below about -65%; inconclusive = mostly about -30% to -63%
Target sequence (O00167 whole entry, looked up): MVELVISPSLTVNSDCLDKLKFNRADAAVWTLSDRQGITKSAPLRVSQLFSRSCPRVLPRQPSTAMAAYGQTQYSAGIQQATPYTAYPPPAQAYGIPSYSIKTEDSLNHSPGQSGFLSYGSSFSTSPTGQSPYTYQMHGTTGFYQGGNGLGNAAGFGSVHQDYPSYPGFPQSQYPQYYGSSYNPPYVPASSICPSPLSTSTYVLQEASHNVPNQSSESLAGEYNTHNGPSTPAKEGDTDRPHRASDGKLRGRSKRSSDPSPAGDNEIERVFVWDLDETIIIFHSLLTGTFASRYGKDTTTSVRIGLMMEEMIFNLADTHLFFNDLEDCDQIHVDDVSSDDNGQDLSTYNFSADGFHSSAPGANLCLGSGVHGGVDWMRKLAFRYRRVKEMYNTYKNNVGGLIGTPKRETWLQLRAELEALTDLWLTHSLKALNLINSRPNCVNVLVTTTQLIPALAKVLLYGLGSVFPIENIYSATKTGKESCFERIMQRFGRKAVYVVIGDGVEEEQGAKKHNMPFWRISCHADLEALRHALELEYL
Target sequence (Q15475 whole entry, looked up): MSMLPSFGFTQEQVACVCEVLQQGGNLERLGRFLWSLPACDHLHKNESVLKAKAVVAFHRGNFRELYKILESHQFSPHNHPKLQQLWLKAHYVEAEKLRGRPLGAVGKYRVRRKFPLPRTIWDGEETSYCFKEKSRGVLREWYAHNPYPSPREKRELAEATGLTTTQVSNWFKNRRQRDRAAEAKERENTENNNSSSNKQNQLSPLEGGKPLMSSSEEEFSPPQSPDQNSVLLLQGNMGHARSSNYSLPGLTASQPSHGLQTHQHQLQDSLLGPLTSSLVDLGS
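Compounds are tested against tagged Six1 and Eya2 proteins bridged by glutathione donor and nickel acceptor beads; after a one-hour incubation at 37 °C without light, AlphaScreen emission is recorded.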
BAZ2B inh: BAZ2B (human) inhibition; hit rate 4.4% among 360,000; Potency, µM (highest dose often 114 µM), most hits filed as inhibitors; Q9UIF8; AID 504333; AlphaScreen BAZ2B-H3K14Ac peptide displacement; note: nearly all actives have a fitted effect of over 60% in size
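In this displacement format the biotinylated H3(5-23) peptide acetylated at Lys14 serves as ligand at 50 nM, with BAZ2B at 50 nM in PBS pH 7.4 containing 0.01% Tween-20. Donor and acceptor beads are 10 ug/mL final.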
G9a inh: inhibitors of human histone lysine methyltransferase G9a; G9a H3K9 monomethylation, AlphaScreen, 2 h; Potency, µM (series often up to 102 µM), most hits filed as inhibitors; hit rate 8.8% among 350,000; note: nearly all actives have a fitted effect of over 75% in size
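Methyltransferase reactions run at room temperature for 2 h (20 nM enzyme, 500 nM biotin-H3K9 peptide, 20 uM SAM) after a 15 min compound preincubation; product detected by AlphaScreen beads and anti-H3K9me1 antibody.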
Numbers stand for hits; n = inactive; u = inconclusive; x = no result given; [ ] = remark or other dose. This is a sample that favours compounds with a hit; in the whole collection about 10% have one here. Unless noted, calls come from the whole dose curve; as a rule, active = well fitted inhibition curve with a large enough effect; inconclusive = small, poorly fitted or top-dose-only effect; inactive = no such curve, though single readings can be large or run the other way.

SMILES	JMJD2A Tudor	HP1b chromo inh	CtBP-E1A blk	Six1-Eya2 blk	BAZ2B inh	G9a inh
COc1cccc(-n2c(-c3cccc(S(=O)(=O)N(C)C)c3)n[nH]c2=S)c1	8.9µM	n	n	n	x	2.5µM
Cc1cc(OCCOCCN2CCCC2)ccc1C(C)C	5.01µM	n	n	n	u	20µM
Cc1ccc(N2C(=O)[C@@H]3[C@H](C2=O)C2c4ccccc4C=CN2[C@@H]3C(=O)c2ccco2)c(C)c1 (stereo partly drawn)	u	n	n	n	n	n[2.33 µM]
O=C(CNCC1CCCCC1)Nc1ccccc1N1CCCCC1	n	n	n	n	u	u
CCOC(=O)c1ccc(N=Nc2c(C)[nH]n(-c3ccccc3)c2=O)cc1	u	n	x	u	u	4µM
O=C(CSc1nnc(-c2ccccn2)n1Cc1ccco1)c1ccc(Cl)cc1	u	n	n	n	u	40µM
COc1cc(/C=N/N=C2/C(=O)Nc3ccccc32)ccc1O	u	n	n	n	u	u
CCCn1nc([N+](=O)[O-])c(C(C#N)c2nc3ccccc3o2)c(Cl)c1=O (stereo not drawn)	56µM	u	n	u	20µM	10µM
CC(/C=C/c1ccccc1)=N/NC(=O)c1cc([N+](=O)[O-])cc([N+](=O)[O-])c1	n	n	n	n	n	n
CCCCn1c(CCn2nc(C)c(Br)c2C)n[nH]c1=S	28µM	n	n	n	n	u
Cc1cccc(NC(=O)c2ccccc2Br)n1	n	n	n	n	n	22.4µM
Cc1ccc(NC(=O)Cn2cnc3onc(-c4ccc(F)cc4)c3c2=O)c(Cl)c1	n	n	x	x	n	n
Nn1c(-c2ccccc2)nc2cc(Cl)ccc2c1=O	n	n	n	n	n	45µM
Cc1cc(OCC(=O)Nc2cnn(CCCC(=O)O)c2)ccc1[N+](=O)[O-]	n	n	n	n	n	n
CC(=O)N1N=C(c2ccccc2OC(=O)/C=C/c2ccccc2)CC1c1ccccc1 (stereo not drawn)	n	n	-79.9	u	u	n
COc1ccc(CNCc2ccc(OC)c3ccccc23)cc1	u	n	n	n	u	n
N#CC1=C(N)OC2=C(CC/C2=C\c2ccccc2)C1c1ccccc1 (stereo not drawn)	u	u	n	n	89µM	45µM
O=C(O)c1ccc2c(c1)[C@@H]1C=CC[C@@H]1[C@H](c1ccccn1)N2	6.3µM	u	n	-77	x	x
CCN(CC)c1ccc(/C=N/N2CCN(Cc3ccccc3Cl)CC2)c(O)c1	32µM	u	n	n	10µM	11µM
CCOc1ccc(CN2CCN(S(=O)(=O)c3ccc(NC(C)=O)cc3)CC2)cc1OC	22µM	u	n	n	50µM	6.3µM
N/C(=N\OS(=O)(=O)c1ccc(Br)cc1)c1ccncc1	n	n	n	n	n	40µM
CC(C)CN(CCCNC(=O)Cn1ncc2c3ccccc3n(C)c2c1=O)CC(C)C	n	n	x	x	n	n
COc1cccc2c(=O)c(C(=O)O)c[nH]c12	79µM	n	n	n	u	22µM
COc1ccccc1Nc1nc(NCCCN(C)C)nc(N)c1[N+](=O)[O-]	u	n	n	n	u	50.1µM
Cc1ccc2[nH]c(=O)c(CN(C(=O)c3cccc(Cl)c3)C(C)(C)C)cc2c1	n	n	x	x	n	n
SMILES	JMJD2A Tudor	HP1b chromo inh	CtBP-E1A blk	Six1-Eya2 blk	BAZ2B inh	G9a inh
Cc1[nH]c2ccccc2c1/C=N/NC(=O)c1cccc(F)c1	n	n	n	n	n	x
CCc1c(C)sc2c1CCN(Cc1cccc(F)c1)C2c1ccccc1 (stereo not drawn)	u	n	x	x	u	n
COc1ncc2ncc(=O)n(CCC#N)c2n1	x	x	x	x	x	n[12.7 µM]
CC(N)=O	x	x	x	x	x	0.79µM
COCCCNC(=S)Nc1ccc(N2CCCCC2)cc1	n	n	n	n	u	u
COc1ccc(Oc2nc3c(c(=O)n(Cc4ccccc4Cl)c(=O)n3C)n2C)cc1	n	n	x	x	u	n
